# Source: PubChem BioAssay (NCI)
# About 83,000 compounds went through this panel and 20% of them were active in at least one assay; those are over-represented in the sample as a whole.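 Growth was measured after 48 h exposure to one concentration of compound in 96-well plates. Values under 10 count as active.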 Values without a mark were called inactive. The source made the active and inactive calls.
# How the values were obtained:
# Test in all cases: NCI-60 one-dose screen, 48 h (100 = growth as untreated, 0 = no growth, -100 = all killed)
# Conditions in all cases: 10 µM unless noted
# SR leukemia = test system: SR leukemia
# RPMI-8226 leukemia = test system: RPMI-8226 leukemia
# OVCAR-8 ovarian = test system: OVCAR-8 ovarian
# OVCAR-5 ovarian = test system: OVCAR-5 ovarian
# OVCAR-4 ovarian = test system: OVCAR-4 ovarian
# SK-OV-3 ovarian = test system: SK-OV-3 ovarian
# IGROV1 ovarian = test system: IGROV1 ovarian
# OVCAR-3 ovarian = test system: OVCAR-3 ovarian
# HS 578T breast = test system: HS 578T breast
# NCI/ADR-RES ovarian = test system: NCI/ADR-RES ovarian
Compound,growth (SR leukemia),growth (RPMI-8226 leukemia),growth (OVCAR-8 ovarian),growth (OVCAR-5 ovarian),growth (OVCAR-4 ovarian),growth (SK-OV-3 ovarian),growth (IGROV1 ovarian),growth (OVCAR-3 ovarian),growth (HS 578T breast),growth (NCI/ADR-RES ovarian)
CN1C(=O)N(C)C2C1NN=c1s/c(=C\C=C\c3ccccc3)c(=O)n12 (stereo not given),24.3%,84.9%,79.7%,85.9%,81.9%,65.7%,50.7%,12%,59.6%,36.4%
CCOC(=O)C1C(=O)C=C(c2ccc(OC)cc2)CC1c1sc(N(C)Cc2ccccc2)nc1Cl (stereo not given),81%,63.9%,80.9%,86.2%,78.2%,90%,104%,87.5%,49.2%,88.2%
O=C(NNC(=O)N1c2ccccc2C=Cc2ccccc21)c1ccc2ccccc2c1,87.2%,96.7%,94.9%,91.3%,91.8%,110%,102%,101%,101%,93%
S=c1[nH]nc(-c2cc3ccc2CCc2ccc(cc2)CC3)n1C1CC1,109%,106%,107%,99.1%,89.4%,113%,101%,108%,101%,103%
CC(=O)c1cc2c(N)c(C(=O)Nc3cccc4c3OCCO4)sc2nc1C,80.8%,99.7%,106%,100%,110%,35.8%,101%,105%,96.3%,96.8%
COc1ccc(Nc2ncccc2C(=O)NCc2cn(Cc3cccc(Oc4ccccc4)c3)nn2)cc1,30.8%,55.4%,65.6%,75.2%,71.1%,36.8%,53.5%,-4.73% (active),48.7%,16.3%
CCOc1cc2c(Cl)ncnc2c(OCC)c1OCC,4.52% (active),15.5%,99.6%,96.7%,94.9%,108%,-65.2% (active),3.36% (active),94.7%,92.5%
C=C1C(=O)O[C@H]2[C@H]1CC/C(Cn1cc(CNC(=O)Cc3cn(C(=O)c4ccc(Cl)cc4)c4ccc(OC)cc34)nn1)=C\CC[C@@]1(C)O[C@@H]21,-28% (active),-40.2% (active),-64.2% (active),58.3%,18.8%,88.9%,-18.7% (active),-82.3% (active),24.7%,95.9%
COc1ccc(C2=C(c3cc(OC)c(OC)c(OC)c3)C(=O)CC2)cc1,15.7%,14.1%,22.8%,33.1%,49%,7.01% (active),27.9%,-65.4% (active),6.1% (active),-49.4% (active)
COc1ccc(-c2nc(/C=N/Nc3cc(C)nc4ccc(Cl)cc34)c(C)o2)cc1,-5.37% (active),-50.8% (active),-82% (active),-93.3% (active),-95.3% (active),92.5%,-78.8% (active),-96.9% (active),-29.3% (active),-74.7% (active)
Cc1cc(C2=NNC(=O)Cc3cc4c(cc32)OCCO4)cc(C)c1N,27.5%,52.8%,54.8%,75.8%,56.8%,20.2%,44.7%,-28.5% (active),24.9%,-4.6% (active)
C=C1CC2(OC1=O)C(=O)N(CCCN1C(=O)C3(CC(=C)C(=O)O3)c3ccccc31)c1ccccc12 (stereo not given),3.74% (active),-33.3% (active),11.6%,21.9%,25.2%,111%,35%,-13% (active),58.2%,50%
O=c1ccn(C2CC(O)C(O)C(CO)O2)c(=O)[nH]1 (stereo not given),123%,85.7%,116%,108%,108%,114%,118%,123%,120%,113%
COc1cc(C(=O)/C=C/c2ccc3nc(-c4cc(F)cc(F)c4)sc3c2)cc(OC)c1OC,103%,90.7%,104%,97.1%,107%,94.5%,96.6%,112%,93.1%,98.7%
O=C(O)COc1ccc(-c2cssc2=S)cc1,54.8%,113%,101%,98.7%,103%,108%,112%,122%,105%,108%
NC1=NC(SCc2ccccc2CCl)c2ncn(Cc3ccccc3CCl)c2N1 (stereo not given),9.1% (active),76.7%,22.8%,110%,42.9%,89.7%,-26.3% (active),2.22% (active),33.8%,69%
O=C([O][Sn]([O]C(=O)c1ccccn1)([c]1ccccc1)[c]1ccccc1)c1ccccn1,47.6%,26%,93.6%,94.9%,81.3%,99.7%,74.1%,71.4%,88.5%,95.1%
CC1CCC(C)N(C)C1 (stereo not given),88.1%,89.7%,105%,106%,107%,102%,106%,112%,108%,107%
Clc1ccccc1-c1nc2ccccc2[nH]1,116%,74%,106%,54.4%,96.9%,103%,108%,102%,113%,-4.71% (active)
CCN(CC)CCOc1ccc(/C(=C(/C)c2ccccc2)c2ccc(OC(C)=O)cc2)cc1,112%,100%,112%,98.2%,100%,106%,105%,104%,95.2%,101%
CCn1c2ccccc2c2cc(NC(=O)Nc3ccc([N+](=O)[O-])cc3C)ccc21,-2.84% (active),-21.4% (active),49.9%,57.9%,44.2%,74.9%,43%,-2.64% (active),52.7%,23.1%
CCOC(=O)C1CCNC(=O)C1=O (stereo not given),88.9%,96.8%,110%,104%,119%,117%,130%,122%,119%,105%
CCCC(=O)Oc1ccc(/C(=C(\C)c2ccccc2)c2ccc(OCCN(CC)CC)cc2)cc1,28.2%,55.4%,83.3%,88.7%,86.6%,91.7%,90.7%,94.9%,42.6%,86.7%
COc1cc(NC(N)=NCCC(C)(C)Oc2ccc(C(F)(F)F)cc2)ncc1C#N,-54.9% (active),-49.6% (active),-76.6% (active),28.9%,12%,48.8%,-38.9% (active),-75% (active),38.1%,0.0363% (active)
O=C(CCl)N(C1CCCCC1)C1CCCCC1,100%,112%,104%,111%,89.7%,117%,96.7%,114%,105%,105%
O=C(Nc1ccc(NCCN2CCOCC2)nc1)c1ccc([N+](=O)[O-])cc1,113%,107%,96.2%,105%,103%,107%,121%,114%,104%,105%
CC(=O)Nc1ccc(/C=C/C(=O)c2ccccc2)cc1,3.34% (active),-8.05% (active),98.4%,113%,106%,101%,43%,57.6%,81.7%,103%
CC(C)(C)N1CCC1C(N)=O (stereo not given),115%,87.5%,102%,48.7%,104%,104%,265%,105%,111%,-4.51% (active)
